PubChem BioAssay AID1159580 (chemical genetic matrix, 2015)
About 2,000 (36%) of roughly 5,500 compounds were called active. Another 18% or so got no clear call; they are omitted. Rule as the data show it: active = normalized growth mostly below about 0.91 (no sharp cut-off); inconclusive = no clear call, values can overlap the other calls; inactive = mostly above about 0.92. This is one part of the list.

Experiment: chemical genetic growth profiling, strain panel (AID 1159580);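 also: tested at 20 µM; growth read once vehicle control cultures reached saturation at 30 °C; 1 = growth at the plate median or of vehicle wells; lower values mean less growth of the strain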
Conditions: growth OD

Measured: normalized growth

Cc1cc(-c2ccccc2)nnc1NCCN1CCOCC1
inactive: S. cerevisiae deletion strains, locus YJR075W, strain HOC1, active compounds read low 0.997 | S. cerevisiae deletion strains, locus YKL009W, strain mrt4, active compounds read low 1.08 | S. cerevisiae deletion strains, locus YKL068W, active compounds read low 0.969 | S. cerevisiae deletion strains, locus YKL085W, strain MDH1 (second series), active compounds read low 1 | S. cerevisiae deletion strains, locus YKL085W, strain MDH1, active compounds read low 1 | S. cerevisiae deletion strains, locus YKL160W, strain elf1, active compounds read low 0.966 | S. cerevisiae deletion strains, locus YKL190W, strain CNB1, active compounds read low 1 | S. cerevisiae deletion strains, locus YKR001C, strain vps1, active compounds read low 0.98 | S. cerevisiae deletion strains, locus YKR026C, strain gcn3, active compounds read low 0.995 | S. cerevisiae deletion strains, locus YKR091W, strain srl3, active compounds read low 0.995 | S. cerevisiae deletion strains, locus YLL001W, strain dnm1, active compounds read low 0.976 | S. cerevisiae deletion strains, locus YLL026W, active compounds read low 0.992 | S. cerevisiae deletion strains, locus YLL041C, strain sdh2, active compounds read low 0.988 | S. cerevisiae deletion strains, locus YLR027C, strain aat2, active compounds read low 0.989 | S. cerevisiae deletion strains, locus YLR039C, strain RIC1, active compounds read low 0.999 | S. cerevisiae deletion strains, locus YLR058C, strain SHM2, active compounds read low 1.01 | S. cerevisiae deletion strains, locus YLR102C, strain apc9, active compounds read low 0.968 | S. cerevisiae deletion strains, locus YLR113W, strain HOG1, active compounds read low 0.964 | S. cerevisiae deletion strains, locus YLR221C, strain rsa3, active compounds read low 0.989 | S. cerevisiae deletion strains, locus YLR258W, strain gsy2, active compounds read low 0.995 | S. cerevisiae deletion strains, locus YLR262C, strain YPT6 (second series), active compounds read low 0.98 | S. cerevisiae deletion strains, locus YLR262C, strain YPT6, active compounds read low 1.04 | S. cerevisiae deletion strains, locus YLR268W, strain sec22, active compounds read low 0.946 | S. cerevisiae deletion strains, locus YLR320W, strain mms22, active compounds read low 0.984 | S. cerevisiae deletion strains, locus YLR330W, strain CHS5, active compounds read low 0.999 | S. cerevisiae deletion strains, locus YLR342W, strain FKS1 (second series), active compounds read low 1.07 | S. cerevisiae deletion strains, locus YLR342W, strain FKS1, active compounds read low 0.983 | S. cerevisiae deletion strains, locus YLR357W, strain rsc2, active compounds read low 0.975 | S. cerevisiae deletion strains, locus YLR370C, strain arc18, active compounds read low 0.986 | S. cerevisiae deletion strains, locus YLR371W, strain rom2, active compounds read low 0.967 | S. cerevisiae deletion strains, locus YLR384C, strain iki3, active compounds read low 0.976 | S. cerevisiae deletion strains, locus YLR418C, strain cdc73, active compounds read low 0.998 | S. cerevisiae deletion strains, locus YML016C, strain PPZ1, active compounds read low 1.02 | S. cerevisiae deletion strains, locus YML032C, strain rad52, active compounds read low 0.974 | S. cerevisiae deletion strains, locus YML120C, strain ndi1, active compounds read low 0.972 | S. cerevisiae deletion strains, locus YML124C, strain tub3, active compounds read low 0.978 | S. cerevisiae deletion strains, locus YMR058W, strain fet3, active compounds read low 0.988 | S. cerevisiae deletion strains, locus YMR078C, strain ctf18, active compounds read low 0.978 | S. cerevisiae deletion strains, locus YMR125W, strain sto1, active compounds read low 0.972 | S. cerevisiae deletion strains, locus YMR129W, active compounds read low 0.989 | S. cerevisiae deletion strains, locus YMR205C, strain PFK2, active compounds read low 0.965 | S. cerevisiae deletion strains, locus YMR223W, strain ubp8, active compounds read low 1.02 | S. cerevisiae deletion strains, locus YMR231W, strain pep5, active compounds read low 0.998 | S. cerevisiae deletion strains, locus YMR263W, strain SAP30, active compounds read low 0.997 | S. cerevisiae deletion strains, locus YMR307W, strain GAS1, active compounds read low 1.04 | S. cerevisiae deletion strains, locus YNL067W, strain RPL9B, active compounds read low 0.985 | S. cerevisiae deletion strains, locus YNL071W, strain lat1, active compounds read low 0.987 | S. cerevisiae deletion strains, locus YNL128W, strain TEP1, active compounds read low 0.995 | S. cerevisiae deletion strains, locus YNL153C, strain GIM3, active compounds read low 1.01 | S. cerevisiae deletion strains, locus YNL183C, strain NPR1, active compounds read low 0.931 | S. cerevisiae deletion strains, locus YNL209W, strain ssb2, active compounds read low 0.991 | S. cerevisiae deletion strains, locus YNL233W, strain BNI4, active compounds read low 1.01 | S. cerevisiae deletion strains, locus YNL248C, strain rpa49, active compounds read low 0.985 | S. cerevisiae deletion strains, locus YNL250W, strain rad50, active compounds read low 0.98 | S. cerevisiae deletion strains, locus YNL271C, strain bni1, active compounds read low 0.968 | S. cerevisiae deletion strains, locus YNL298W, strain CLA4, active compounds read low 0.977 | S. cerevisiae deletion strains, locus YNL307C, strain MCK1, active compounds read low 0.993 | S. cerevisiae deletion strains, locus YNL322C, strain KRE1 (second series), active compounds read low 0.981 | S. cerevisiae deletion strains, locus YNL322C, strain KRE1, active compounds read low 0.994 | S. cerevisiae deletion strains, locus YNR049C, strain mso1, active compounds read low 0.982 | S. cerevisiae deletion strains, locus YNR052C, strain pop2, active compounds read low 0.973 | S. cerevisiae deletion strains, locus YOL006C, strain TOP1, active compounds read low 0.959 | S. cerevisiae deletion strains, locus YOL012C, strain htz1 0.852 | S. cerevisiae deletion strains, locus YOL147C, strain pex11, active compounds read low 0.977 | S. cerevisiae deletion strains, locus YOR001W, strain rrp6, active compounds read low 0.986 | S. cerevisiae deletion strains, locus YOR061W, strain CKA2, active compounds read low 1.01 | S. cerevisiae deletion strains, locus YOR069W, strain VPS5, active compounds read low 1.01 | S. cerevisiae deletion strains, locus YOR070C, strain gyp1, active compounds read low 0.993 | S. cerevisiae deletion strains, locus YOR080W, strain dia2, active compounds read low 0.987 | S. cerevisiae deletion strains, locus YOR083W, strain WHI5, active compounds read low 0.968 | S. cerevisiae deletion strains, locus YOR106W, strain vam3, active compounds read low 0.961 | S. cerevisiae deletion strains, locus YOR136W, strain idh2, active compounds read low 0.978 | S. cerevisiae deletion strains, locus YOR144C, strain elg1, active compounds read low 0.967 | S. cerevisiae deletion strains, locus YOR184W, strain ser1, active compounds read low 0.982 | S. cerevisiae deletion strains, locus YOR231W, strain MKK1, active compounds read low 0.971 | S. cerevisiae deletion strains, locus YOR265W, strain rbl2, active compounds read low 0.995 | S. cerevisiae deletion strains, locus YOR270C, strain vph1, active compounds read low 0.965 | S. cerevisiae deletion strains, locus YOR290C, strain snf2, active compounds read low 0.991 | S. cerevisiae deletion strains, locus YOR316C, strain cot1, active compounds read low 0.953 | S. cerevisiae deletion strains, locus YPL051W, strain arl3, active compounds read low 0.985 | S. cerevisiae deletion strains, locus YPL055C, strain LGE1, active compounds read low 1 | S. cerevisiae deletion strains, locus YPL078C, strain atp4, active compounds read low 0.989 | S. cerevisiae deletion strains, locus YPL106C, strain sse1, active compounds read low 0.959 | S. cerevisiae deletion strains, locus YPL240C, strain hsp82, active compounds read low 1 | S. cerevisiae deletion strains, locus YPL241C, strain CIN2, active compounds read low 1.01 | S. cerevisiae deletion strains, locus YPL256C, strain CLN2, active compounds read low 0.945 | S. cerevisiae deletion strains, locus YPR119W, strain clb2, active compounds read low 0.98 | S. cerevisiae deletion strains, locus YPR141C, strain kar3, active compounds read low 0.971 | S. cerevisiae deletion strains, locus YPR163C, strain tif3, active compounds read low 0.982 | S. cerevisiae deletion strains, locus YPR167C, strain met16, active compounds read low 0.97 | S. cerevisiae deletion strains, strain wtn01, active compounds read low 0.982 | S. cerevisiae strains, strain wild type, active compounds read low 1.01
